BAZ2B block – blocks human BAZ2B | Q9UIF8 | AlphaScreen BAZ2B-H3K14Ac peptide displacement | Potency, µM (doses to about 114 µM), for the others: at the top dose activity change, negative = inhibition, hits mostly inhibitors | 360,000 tested, 4.4% active; also: potency is read from the fitted curve at half-maximal effect; % is scaled to controls: 0 for no effect and ±100 for the full control effect; nearly all actives have a fitted effect of over 60% in size
Target sequence (Q9UIF8 whole entry, looked up): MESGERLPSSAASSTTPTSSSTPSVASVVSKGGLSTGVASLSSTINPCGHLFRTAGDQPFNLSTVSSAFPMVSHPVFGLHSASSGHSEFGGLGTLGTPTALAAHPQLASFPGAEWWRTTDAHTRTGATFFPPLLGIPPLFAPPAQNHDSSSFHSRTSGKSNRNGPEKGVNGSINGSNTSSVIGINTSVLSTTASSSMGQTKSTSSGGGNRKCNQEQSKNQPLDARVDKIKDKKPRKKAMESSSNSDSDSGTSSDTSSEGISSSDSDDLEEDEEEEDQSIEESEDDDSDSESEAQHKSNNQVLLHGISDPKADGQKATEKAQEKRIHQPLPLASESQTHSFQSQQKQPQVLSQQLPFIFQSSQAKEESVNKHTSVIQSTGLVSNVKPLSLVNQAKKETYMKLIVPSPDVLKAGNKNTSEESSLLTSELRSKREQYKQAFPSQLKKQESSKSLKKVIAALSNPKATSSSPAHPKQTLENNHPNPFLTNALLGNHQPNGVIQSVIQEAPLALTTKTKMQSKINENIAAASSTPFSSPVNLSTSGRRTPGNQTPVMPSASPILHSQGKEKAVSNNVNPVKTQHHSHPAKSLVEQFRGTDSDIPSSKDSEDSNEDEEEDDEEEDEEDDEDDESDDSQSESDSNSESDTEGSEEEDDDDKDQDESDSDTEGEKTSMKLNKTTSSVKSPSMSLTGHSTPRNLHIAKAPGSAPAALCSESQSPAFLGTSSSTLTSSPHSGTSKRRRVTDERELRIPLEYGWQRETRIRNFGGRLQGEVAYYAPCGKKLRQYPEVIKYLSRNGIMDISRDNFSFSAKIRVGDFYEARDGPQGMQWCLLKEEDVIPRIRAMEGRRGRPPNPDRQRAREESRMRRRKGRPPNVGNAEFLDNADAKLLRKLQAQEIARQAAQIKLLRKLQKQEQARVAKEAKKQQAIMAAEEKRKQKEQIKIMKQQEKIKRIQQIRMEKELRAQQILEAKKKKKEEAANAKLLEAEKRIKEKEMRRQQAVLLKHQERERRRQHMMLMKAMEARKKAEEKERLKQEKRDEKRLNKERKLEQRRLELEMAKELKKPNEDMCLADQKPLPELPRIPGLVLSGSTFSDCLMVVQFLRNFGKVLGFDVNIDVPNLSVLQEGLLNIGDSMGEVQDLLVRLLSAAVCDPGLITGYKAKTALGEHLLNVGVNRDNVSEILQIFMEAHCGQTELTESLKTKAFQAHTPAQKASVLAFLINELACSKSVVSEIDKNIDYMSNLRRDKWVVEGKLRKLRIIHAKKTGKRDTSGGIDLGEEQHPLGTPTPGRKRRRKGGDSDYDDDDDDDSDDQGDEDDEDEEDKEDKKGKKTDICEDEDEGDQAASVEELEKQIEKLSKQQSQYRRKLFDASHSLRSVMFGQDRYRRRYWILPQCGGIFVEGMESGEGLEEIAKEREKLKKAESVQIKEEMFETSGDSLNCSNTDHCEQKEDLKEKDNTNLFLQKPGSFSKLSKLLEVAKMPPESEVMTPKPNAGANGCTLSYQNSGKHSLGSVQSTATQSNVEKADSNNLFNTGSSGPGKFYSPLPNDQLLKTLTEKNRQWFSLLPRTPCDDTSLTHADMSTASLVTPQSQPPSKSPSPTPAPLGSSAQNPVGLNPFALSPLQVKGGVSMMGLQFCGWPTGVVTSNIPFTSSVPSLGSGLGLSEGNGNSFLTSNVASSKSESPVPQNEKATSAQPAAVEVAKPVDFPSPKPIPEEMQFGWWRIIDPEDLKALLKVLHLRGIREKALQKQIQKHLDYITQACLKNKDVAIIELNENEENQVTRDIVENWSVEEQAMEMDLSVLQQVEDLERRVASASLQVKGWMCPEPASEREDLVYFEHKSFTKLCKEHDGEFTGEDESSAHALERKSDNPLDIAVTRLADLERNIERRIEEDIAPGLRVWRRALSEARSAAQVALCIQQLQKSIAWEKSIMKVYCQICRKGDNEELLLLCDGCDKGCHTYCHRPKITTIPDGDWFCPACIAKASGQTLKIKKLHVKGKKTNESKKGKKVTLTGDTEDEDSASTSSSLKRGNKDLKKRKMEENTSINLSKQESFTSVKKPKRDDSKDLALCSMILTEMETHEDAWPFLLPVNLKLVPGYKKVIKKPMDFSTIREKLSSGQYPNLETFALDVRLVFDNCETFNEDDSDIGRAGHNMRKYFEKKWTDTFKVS
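AlphaScreen luminescence quantifies BAZ2B engagement of H3K14Ac peptide; the protein and biotinylated peptide are both at 50 nM final, buffer PBS pH 7.4 with 0.01% Tween-20, all steps at room temperature.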
CtBP-E1A inh – blocks the CtBP interaction with E1A; AlphaScreen GST-E1A/His-CtBP binding, 1536-well; active compounds read low; 340,000 tested, 0.49% active; activity change, % (concentration not given with the values); in the data active = activity change below about -65%; inconclusive = mostly about -30% to -63%; also: % is scaled to controls: 0 for no effect and ±100 for the full control effect
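Steps: dispense buffer (Tris pH 8.0, NaCl 300 mM, TCEP 1 mM, BSA, Tween 20); add 5X protein mix (GST-E1A, His-CtBP, 125 nM each); pin 23 nL compound; 2 h at 37 °C, dark; add 5X beads (50 ug/mL); 1 h; read.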
G9a block – G9a (human) methyltransferase inhibition. Q96KQ7. G9a H3K9 monomethylation, AlphaScreen, 2 h. Potency, µM (doses to about 102 µM), for inactives: top-dose activity, negative = inhibition, most hits filed as inhibitors. 350,000 tested, 8.8% active. AID 504332; also: potency is read from the fitted curve at half-maximal effect; % is scaled to controls: 0 for no effect and ±100 for the full control effect; nearly all actives have a fitted effect of over 75% in size
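Quantitative HTS format: methyltransferase activity on a biotin-tagged H3K9 peptide is measured by AlphaScreen, using a rabbit anti-monomethyl-H3K9 antibody with streptavidin donor and anti-IgG acceptor beads. Final levels are 20 nM enzyme, 500 nM peptide, 20 uM SAM; 2 h RT.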
HP1b chromo inh – inhibitors of HP1-beta chromodomain binding to methylated histone tails. AlphaScreen HP1-beta / biotin-H3K9me3 peptide binding. AID 540317. Potency, µM (series often up to 114 µM), without a hit: at the top dose activity change, negative = inhibition, usual class: inhibitors. 390,000 tested, 0.56% active; also: potency is read from the fitted curve at half-maximal effect; nearly all actives have a fitted effect of over 70% in size
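AlphaScreen: HP1-beta (50 nM) preformed 30 min with biotin-H3(1-18)K9me3 peptide (50 nM) in PBS pH 7.4, 0.01% Tween-20. Compound added for 30 min at RT, then streptavidin donor/nickel chelate acceptor beads (10 ug/mL) for 30 min.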
Six1-Eya2 blk – inhibitors of human Six1/Eya2 interaction | Q15475+O00167 | AlphaScreen GST-Six1/His-Eya2 binding, biochemical; active compounds read low | activity change, % (no concentration beside the values) | 360,000 tested, 0.56% active; in the data active = activity change below about -65%; inconclusive = mostly about -30% to -63%; also: % is scaled to controls: 0 for no effect and ±100 for the full control effect
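AlphaScreen with GST-Six1 and His-Eya2 (5X mix: 250 nM and 500 nM), glutathione donor and nickel acceptor beads; buffer 50 mM Tris pH 8.0, 300 mM NaCl, 1 mM TCEP; 1 h at 37 C in the dark.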
JMJD2A Tudor – JMJD2A Tudor domain (human) inhibition; O75164; AlphaScreen JMJD2A-Tudor / H3K4me3 peptide binding; Potency, µM (highest dose often 114 µM), without a hit: at the highest dose activity change, negative = inhibition, hits mostly inhibitors; 390,000 tested, 4.4% active; also: potency is read from the fitted curve at half-maximal effect; % is scaled to controls: 0 for no effect and ±100 for the full control effect; nearly all actives have a fitted effect of over 50% in size
An asterisk follows results filed as active; ? = inconclusive; / = no result given; [ ] = dose if it differs, or a comment. Hits are enriched below; roughly 10% of the tested compounds scored in any of these assays. Unless noted, calls follow the shape of the dose curve; as a rule, active = well fitted inhibition curve with a large enough effect; inconclusive = small, poorly fitted or top-dose-only effect; inactive = no such curve, though single readings can be large or run the other way.

SMILES	BAZ2B block	CtBP-E1A inh	G9a block	HP1b chromo inh	Six1-Eya2 blk	JMJD2A Tudor
CCOC(=O)c1c(-c2ccc(-c3ccccc3)cc2)csc1NC(=O)CNCCN(C)C	?	-27	50µM*	-14%[57 µM]	-17	35µM*
CCc1ccc(CN(C(=O)c2ccco2)C2CCS(=O)(=O)C2)cc1 (stereo unspecified)	2%	7	?	12%	0	22µM*
COc1ccc(-n2cc(-c3ccc(C)cc3)[n+]3c2SCC3)cc1	-3%	-5	-7%[59 µM]	13%	14	-8%
O=[N+]([O-])c1cccc(-c2cnc3ccccc3n2)c1	-10%	/	-23%	21%	-3	-13%
CC(C)(C)C(=O)Nc1ccc2nc(SCC(=O)N3CCc4ccccc43)sc2c1	3%	/	0%[59 µM]	24%	/	-16%
NS(=O)(=O)c1ccc(NC(=O)CN2C(=O)c3ccccc3C2=O)cc1	-22%	7	13%	50%	0	-7%
COc1ccc(C)c2sc(N(Cc3cccnc3)C(C)=O)nc12	-11%	/	7%[59 µM]	-6%	/	-23%
Cc1ccc(S(=O)(=O)Nc2ccc(N3CCOCC3)nc2)cc1	-38%	/	?	20%	8	-14%[11.4 µM]
CCC(CC)c1nnc(NC(=O)COc2ccc3c(c2)OCO3)s1	?	-5	8.9µM*	?	5	?
Cc1ccc(CNc2oc(COc3ccccc3Cl)nc2C#N)cc1	-38%	-16	?	2%	-7	-33%
CN(CCc1ccc(Cl)c(Cl)c1)CCN1CCCC1	/	/	43%[59 µM]	/	/	/
CSc1cccc(NC(=O)C2CC(=O)N(Cc3ccccc3)C2)c1 (stereo unspecified)	-19%	0	45µM*	38%	4	-14%
Cc1ccc(C(=O)CC(C(=O)O)n2cncn2)cc1 (stereo unspecified)	0%	1	/	23%	-16	-18%
CCCOc1ccc(/C(O)=C2/C(=O)C(=O)N(CCCn3ccnc3)C2c2ccco2)cc1 (stereo unspecified)	-7%	3	/	39%	-3	?
Cc1ccc(C)c(N2CCN(C(=O)c3cnc4c(-c5ccccc5)c(C)nn4c3C)CC2)c1	-16%	/	5%[59 µM]	41%	/	-3%
Oc1ccc(O)c2c1C1c3ccccc3C2c2ccccc21	40µM*	/	3.5µM*	/	/	/
CC1CC(C)CN(C(=O)CCn2c(=O)oc3ccccc32)C1 (stereo unspecified)	-2%	1	16%	32%	3	-13%
COc1ccccc1-n1c(C)cc(/C=C2\C(=N)N3N=C(CC(=O)N4CCOCC4)SC3=NC2=O)c1C	50µM*	/	-15%	51%	-6	10%
Cc1onc(-c2c(F)cccc2Cl)c1C(=O)ONC(=O)c1ccco1	-7%	/	50µM*	29%	5	40µM*
Cc1ccccc1Sc1ncccc1[N+](=O)[O-]	/	?	/	-38%	?	?
COc1ccc(NS(=O)(=O)c2ccc(OC)c3ccccc23)cn1	7%	-5	-37%	?	-4	79µM*
c1ccc(Nc2nc(NCC3CCCO3)c3ccccc3n2)cc1 (stereo unspecified)	-39%	-1	-38%	33%	6	-25%
CCn1c2ccccc2c2cc(NC(=O)COC(=O)c3cc(OC)c(OC)cc3OC)ccc21	-11%	-22	-4%[59 µM]	20%	-19	-8%
COc1ccc(CC(=O)Nc2ccc(C(=O)Nc3ccccc3C(=O)O)cc2)cc1OC	-24%	-67*	?	8%	-76*	-16%
CCc1ccc2c(CN(CC)Cc3nc4ccccc4c(=O)[nH]3)cc(=O)oc2c1	11%	1	3.5µM*	-17%	0	-14%[11.4 µM]
SMILES	BAZ2B block	CtBP-E1A inh	G9a block	HP1b chromo inh	Six1-Eya2 blk	JMJD2A Tudor
COc1ccc(CNS(=O)(=O)CCNC(=O)c2cccc(OC)c2)cc1	5%	-11	50µM*	21%	6	-14%
Cc1ccc(/C=C2\SC(=S)N(CCCC(=O)Nc3cccc(C(=O)O)c3)C2=O)cc1	-25%	-1	56%	?	-4	40µM*
CN(Cc1nc2ccccc2[nH]1)C(=O)C1CCC(=O)N(CCc2cccc(F)c2)C1 (stereo unspecified)	-14%	1	-5%	7%	4	-11%
Fc1ccccc1N1CCN(C(c2ccncc2)c2nnnn2C2CCCC2)CC1 (stereo unspecified)	0%	9	32µM*	41%	-2	-18%
Cc1ccc(CN2C(=O)C3CCCN3c3ncccc32)cc1 (stereo unspecified)	?	/	-20%	34%	5	-25%
O=C(NC(=S)Nc1cc([N+](=O)[O-])ccc1O)c1cccnc1	2%	/	11µM*	6%	3	-4%
Fc1ccc(C(NCCc2ccccc2)c2nnc(-c3ccccc3Cl)o2)cc1 (stereo unspecified)	55%	/	118%[59 µM]	89%	/	53%
CC(Sc1nc2ccccc2o1)C(=O)O (stereo unspecified)	-7%	3	50µM*	37%	1	1%
Fc1cccc(NC(=S)NNc2c3ccccc3nc3ccccc23)c1	7.1µM*	-3	16µM*	?	?	?
CCN(CC)S(=O)(=O)c1cc([N+](=O)[O-])ccc1NNC(=O)Nc1ccc(F)cc1	-37%	-20	?	-3%	-11	?
O=C(CSc1ccccc1C(=O)NCc1ccccc1)NC1CCCCCCC1	-5%	-2	10µM*	10%	2	89µM*
COc1ccc(C2=Nc3ccccc3N(C(=O)c3cccnc3)C2C(=O)NC(C)(C)C)cc1 (stereo unspecified)	/	-8	/	/	-10	/
CCCCn1c(-c2csc3ccccc23)n[nH]c1=S	-2%	1	1.4µM*	22%	1	?
CCOC(=O)c1c(NC(=O)/C=C/c2ccccc2)sc2c1CCCC2	2%	/	5%[59 µM]	49%	/	11%
CNC(=O)c1ccsc1NC(=O)c1coc2ccccc2c1=O	-24%	-1	50µM*	60%	2	-11%
C=CCN1C(=O)c2ccc(C(=O)OCC(=O)Nc3ccc(S(N)(=O)=O)cc3)cc2C1=O	8%	-6	50µM*	-16%	-18	-25%
CN(C(=O)c1ccc2c(c1)N(Cc1ccccc1F)C(=O)c1ccccc1S2)C1CCCCC1	-11%	/	?	15%	/	-19%
CCc1ccc(NC(=O)COc2coc(CN3CCc4ccccc4C3)cc2=O)cc1	5%	-5	56µM*	18%	-4	-6%
N#Cc1ccccc1OCCOCCNC1CCCC1	?	-3	10µM*	-28%	6	?
O=c1oc2c(CN3CCOCC3)c(O)ccc2c2c1CCCC2	2%	-3	?	10%	-3	0%
O=C(CCCCC(=O)NNC(=O)COc1ccccc1)NNC(=O)COc1ccccc1	-19%	3	35µM*	21%	4	-5%
